# The list is not random: actives were taken first. Their share in the collection is about 3.6%.
# mHTT-CaM PPI inh – inhibitors of human mutant huntingtin-calmodulin interaction; AlphaScreen His-mHTT/GST-CaM binding, luminescence; 190,000 tested, 3.6% active; inhibition, % at 15 µM; P42858; AID 1671202;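 also: 0% = both proteins with DMSO and 100% = one protein alone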
# Target sequence (P42858 whole entry, looked up, stated change not applied): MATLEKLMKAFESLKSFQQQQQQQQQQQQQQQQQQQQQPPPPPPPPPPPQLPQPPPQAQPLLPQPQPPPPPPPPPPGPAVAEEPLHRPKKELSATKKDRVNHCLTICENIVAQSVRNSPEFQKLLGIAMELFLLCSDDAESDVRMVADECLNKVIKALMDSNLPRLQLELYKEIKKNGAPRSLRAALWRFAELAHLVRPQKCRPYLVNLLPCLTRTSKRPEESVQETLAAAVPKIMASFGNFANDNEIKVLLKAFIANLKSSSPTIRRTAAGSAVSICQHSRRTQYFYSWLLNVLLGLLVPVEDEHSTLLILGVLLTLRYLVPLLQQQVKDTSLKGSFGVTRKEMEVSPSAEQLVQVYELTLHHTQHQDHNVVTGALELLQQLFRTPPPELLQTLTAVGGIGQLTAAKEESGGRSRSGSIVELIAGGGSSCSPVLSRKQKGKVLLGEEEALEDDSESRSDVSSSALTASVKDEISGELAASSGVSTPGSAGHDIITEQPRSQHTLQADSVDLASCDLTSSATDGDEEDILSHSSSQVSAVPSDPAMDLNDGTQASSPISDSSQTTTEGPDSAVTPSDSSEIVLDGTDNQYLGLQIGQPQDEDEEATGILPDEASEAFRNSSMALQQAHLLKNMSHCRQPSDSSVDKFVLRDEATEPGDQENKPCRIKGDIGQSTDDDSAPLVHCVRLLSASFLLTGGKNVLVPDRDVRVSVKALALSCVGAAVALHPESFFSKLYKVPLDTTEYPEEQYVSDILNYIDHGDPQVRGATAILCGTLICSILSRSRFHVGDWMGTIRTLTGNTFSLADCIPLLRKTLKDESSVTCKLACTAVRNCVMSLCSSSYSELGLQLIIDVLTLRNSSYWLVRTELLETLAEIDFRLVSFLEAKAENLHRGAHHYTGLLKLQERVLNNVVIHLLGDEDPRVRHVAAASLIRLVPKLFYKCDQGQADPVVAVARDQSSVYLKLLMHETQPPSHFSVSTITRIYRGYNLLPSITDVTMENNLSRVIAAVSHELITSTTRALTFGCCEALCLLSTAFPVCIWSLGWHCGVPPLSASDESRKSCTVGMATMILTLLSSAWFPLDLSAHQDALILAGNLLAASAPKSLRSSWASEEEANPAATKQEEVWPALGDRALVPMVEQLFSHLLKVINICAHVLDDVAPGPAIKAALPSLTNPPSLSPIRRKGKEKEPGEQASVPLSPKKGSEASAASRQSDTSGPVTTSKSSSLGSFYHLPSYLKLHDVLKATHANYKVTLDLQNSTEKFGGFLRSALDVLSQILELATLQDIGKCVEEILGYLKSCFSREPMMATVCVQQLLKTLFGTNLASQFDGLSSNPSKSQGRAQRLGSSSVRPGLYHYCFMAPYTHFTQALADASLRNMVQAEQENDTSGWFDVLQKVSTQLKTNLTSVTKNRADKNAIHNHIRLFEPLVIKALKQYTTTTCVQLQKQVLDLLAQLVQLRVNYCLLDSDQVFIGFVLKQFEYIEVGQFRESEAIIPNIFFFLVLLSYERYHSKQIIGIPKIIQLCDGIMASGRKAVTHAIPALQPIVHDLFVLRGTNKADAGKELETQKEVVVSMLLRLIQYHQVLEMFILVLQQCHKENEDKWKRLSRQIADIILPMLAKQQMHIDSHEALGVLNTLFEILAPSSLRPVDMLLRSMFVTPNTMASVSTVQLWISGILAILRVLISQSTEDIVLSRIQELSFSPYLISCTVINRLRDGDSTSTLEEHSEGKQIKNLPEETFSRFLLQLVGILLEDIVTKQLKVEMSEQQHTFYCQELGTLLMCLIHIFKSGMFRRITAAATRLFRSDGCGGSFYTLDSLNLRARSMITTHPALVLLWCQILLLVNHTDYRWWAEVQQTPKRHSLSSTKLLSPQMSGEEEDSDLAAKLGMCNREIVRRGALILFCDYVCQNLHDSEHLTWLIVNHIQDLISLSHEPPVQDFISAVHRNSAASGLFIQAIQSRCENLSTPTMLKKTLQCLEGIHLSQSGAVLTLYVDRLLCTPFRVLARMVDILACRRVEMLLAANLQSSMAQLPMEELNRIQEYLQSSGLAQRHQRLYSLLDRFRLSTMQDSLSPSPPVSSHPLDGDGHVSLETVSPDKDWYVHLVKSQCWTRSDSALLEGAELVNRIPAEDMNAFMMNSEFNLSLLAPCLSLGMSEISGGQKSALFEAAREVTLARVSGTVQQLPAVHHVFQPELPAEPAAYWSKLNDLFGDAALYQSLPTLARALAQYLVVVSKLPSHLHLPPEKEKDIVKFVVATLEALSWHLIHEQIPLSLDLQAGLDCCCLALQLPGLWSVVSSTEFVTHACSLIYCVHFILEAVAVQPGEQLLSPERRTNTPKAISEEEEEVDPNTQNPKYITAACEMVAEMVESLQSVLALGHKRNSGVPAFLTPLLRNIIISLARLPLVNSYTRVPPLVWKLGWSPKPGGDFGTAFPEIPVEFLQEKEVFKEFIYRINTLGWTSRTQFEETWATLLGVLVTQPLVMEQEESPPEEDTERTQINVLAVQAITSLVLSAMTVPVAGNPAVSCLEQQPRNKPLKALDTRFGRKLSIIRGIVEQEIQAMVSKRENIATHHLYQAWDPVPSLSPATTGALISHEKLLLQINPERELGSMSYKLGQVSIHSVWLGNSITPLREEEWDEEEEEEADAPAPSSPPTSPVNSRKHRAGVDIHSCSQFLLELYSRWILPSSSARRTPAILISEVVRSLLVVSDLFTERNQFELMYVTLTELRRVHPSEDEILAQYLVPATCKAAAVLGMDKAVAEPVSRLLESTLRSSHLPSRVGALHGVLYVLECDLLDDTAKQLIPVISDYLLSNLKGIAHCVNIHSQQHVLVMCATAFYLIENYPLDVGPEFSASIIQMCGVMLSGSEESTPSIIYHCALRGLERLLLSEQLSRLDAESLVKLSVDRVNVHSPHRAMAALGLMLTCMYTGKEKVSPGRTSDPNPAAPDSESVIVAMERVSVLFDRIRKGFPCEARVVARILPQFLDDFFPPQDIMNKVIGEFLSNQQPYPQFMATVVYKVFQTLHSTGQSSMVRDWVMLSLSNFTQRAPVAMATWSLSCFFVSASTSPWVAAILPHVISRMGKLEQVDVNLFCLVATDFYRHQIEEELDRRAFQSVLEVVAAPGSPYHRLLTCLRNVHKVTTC
# Pf apPOL inh – Pf-apPOL DNA polymerase inhibition; inhibition, % at 10 µM; 210,000 tested, 0.25% active; Recombinant Pf-apPOL, molecular beacon fluorescence, 1.5 h
# Active calls of the source: *; / = no result given. Rule as the data show it: active = inhibition above about 50%; inactive = the rest.
SMILES,mHTT-CaM PPI inh,Pf apPOL inh
O=C(Nc1cc(-c2ccco2)nn1-c1cc(C(F)(F)F)cc(C(F)(F)F)c1)C1CCC1,/,91*
O=C1CCCC2=C1C(c1cccs1)C1=C(N2)c2ccccc2C1=O (centres undefined),31,2
Cn1nc(C(=O)NCc2ccc(Cl)cc2)c2c1CCN(C(=O)c1ccc(F)cc1)C2,-10,4
Cc1ccc(OCCCCN2CCCC2)cc1C,-4,-1
CCOc1ccc(C(=O)N2CCc3cc(OC)c(OC)cc3C2COc2ccccc2OC)cc1 (centres undefined),73*,1
O=C(Nc1cnc(N2CCOCC2)nc1)c1c(F)cccc1Cl,-4,-5
N=C1S/C(=C\c2ccc(-c3ccc(F)c(Cl)c3)o2)C(=O)N1c1nonc1N,51*,0
COc1cc(-c2noc(C)n2)ccc1OCc1ccc(F)cc1F,-9,1
Cc1ccsc1C(=O)NCCc1cn(C)c2ncccc12,-12,2
COc1ccc(-c2nc3ccc(C)cn3c2NC(=O)C2CCCC2)cc1,51*,-3
CCn1cc2c3c(cccc31)CN(C(=O)c1ccc(F)cc1)CC2,30,-6
Cc1nn(-c2ccc(C(=O)NCCC(C)C)cc2)c2c1C(=O)CCC2,0,3
Cn1ncc(N2CCCC(C(=O)NCCCN3CCCCC3)C2)cc1=O (centres undefined),-2,-3
CCOc1ccc(C(C)NC(=O)c2cc(NC(C)=O)cc3nc(C)ccc23)cc1 (centres undefined),50,10
O=C(CCN1CCN(C2c3ccccc3-c3ccccc32)CC1)Nc1cccc(C(F)(F)F)c1,69*,0
OC(C#CC(O)(c1ccccc1)c1ccccc1)c1ccccc1F (centres undefined),-5,88*
COc1cc(OC)cc(C2=NC3(CCCCC3)N(C(=O)c3ccc(OC)c(OC)c3)C2=S)c1,76*,0
CN(C)c1ccc(-c2nc3n(n2)C(c2ccc(F)cc2)C2=C(CCCC2=O)N3)cc1 (centres undefined),51*,-2
Cc1ccc(Nc2nc(-c3ccncc3)cs2)cc1,9,4
Cc1nc2c(C(=O)NCc3ccco3)cnn2c(C)c1Cc1cccc(Cl)c1,31,-5
Cc1nc(C)c(Cc2ccc(Cl)cc2)c(N2CCN(C(=O)C3CC3)CC2)n1,13,-4
CCN1c2cc(Cl)ccc2C(=O)NC12CCN(C(=O)NCc1ccc(C)cc1)CC2,-3,-3
O=C1C2C(c3cccc(/C=C/c4ccccc4)c3)CC=CC2C(c2ccc3ccccc3c2)N1Cc1ccccc1 (centres undefined),-6,-5
COc1ccc(-c2c(-c3ccc(O)cc3O)n[nH]c2C)cc1,35,12
C/C(=C1/C(=O)N(c2ccc([N+](=O)[O-])cc2)N=C1c1ccccc1)N(C)C,53*,0
SMILES,mHTT-CaM PPI inh,Pf apPOL inh
Cc1ccc(C(=O)/C=C/C=C/C=C/N(C)C)o1,74*,-4
O=C(c1ccccc1)N1CCN(c2ccc(F)cc2[N+](=O)[O-])CC1,10,-6
O=C(Nc1ccccc1F)N1CCC2(CC1)Nc1cc(F)ccc1-n1cccc12,33,5
Cc1ccc(C(=O)N2CCN(c3nc(CN4CCCC4)cs3)CC2)cc1C,69*,14
Cc1nc2c(C(=O)NCCc3ccccc3)cnn2c(C)c1Cc1ccc(Cl)cc1,-7,-5
Cc1ccc(-c2ccc(C)cc2[N+](=O)[O-])c([N+](=O)[O-])c1,/,-1
COc1ccc(C=C2Oc3c(ccc(OCC(C)=O)c3C)C2=O)cc1OC,24,-4
COc1ccccc1[C@@H]1C(c2cccc(Cl)c2)=NN(c2ccccc2)[C@H]1C(=O)N1CCOC1=O,-109,-5
Cc1ccc2c(C(=O)NCc3ccccc3Cl)cc(NC(=O)C(C)C)cc2n1,58*,0
CC(=O)c1cccc(NC(=O)COc2ccc([N+](=O)[O-])cc2)c1,-3,-1
Clc1cc(-c2ccccn2)nc(-c2ccccn2)c1,76*,/
COc1c(Cl)cc(/C=C2\C(=O)NN(c3ccccc3)C2=O)cc1Cl,96*,-6
Cc1cc(C)nc(N=C2NC(=O)CC(C(=O)O)N2c2ccc(Cl)cc2Cl)n1 (centres undefined),16,7
CCOc1ccc(NC(=O)C(=O)NCCCc2ccccc2)cc1,-11,-4
CCN1CCN(c2ncc3c(n2)CCN(Cc2cc(Br)cs2)C3)CC1,34,-1
CCCc1nn(-c2ccc(Cl)c(Cl)c2)c(CC)c1C(=O)N1CCOCC1,67*,-5
Nc1ncc(C2=C(Cl)C(O)C(Cl)=C(Cl)C2O)s1 (centres undefined),100*,-3
O=C(Cc1ccc(F)cc1)NCc1cccnc1-c1ccc(F)cc1,-2,-4
COc1cccc(-c2nc(C3CCN(C(=O)c4ccc(C(F)(F)F)cc4)CC3)no2)c1,86*,-2
Cc1cccc(-c2nc3n(n2)C(c2ccc(O)cc2)C2=C(CC(C)(C)CC2=O)N3)c1 (centres undefined),7,-2
Cc1ccc(-c2cn3cc(C(=O)NC(C)c4cccnc4)ccc3n2)cc1C (centres undefined),53*,-3
O=C1OCCN1C(=O)[C@H]1[C@H](c2ccc(F)cc2)C(c2cccc(Cl)c2)=NN1c1ccc(Br)cc1,94*,-4
COc1ccc(OC)c(-c2cc3ccc(OC(=O)C(C)C)cc3oc2=O)c1,-3,-5
Cc1ccc(/C=C2\N=C(c3ccc([N+](=O)[O-])cc3Cl)OC2=O)cc1,-3,0
O=C(c1cc2ccccc2[nH]1)N1CCC(c2noc(-c3ccccc3)n2)CC1,-5,3
SMILES,mHTT-CaM PPI inh,Pf apPOL inh
CC(CCc1ccccc1)NC(=O)CC(C(=O)N1CCc2ccccc21)n1ccnc1 (centres undefined),20,-7
COc1ccc(S(=O)(=O)NCc2ccc3c(c2)OCO3)cc1OC,4,-3
Cc1ccc(-c2nc(N3CCOCC3)c3ccccc3n2)cc1,-4,-4
O=C1[C@H](Cc2ccccc2)NC/C=C\C[C@@H](c2ccc(Cl)cc2)N1Cc1ccc(Cl)cc1,99*,1
Cc1ccc(C)c(Cc2c(C)nc3c(C(=O)NC4CCCCC4)cnn3c2C)c1,-1,1
COc1cc(-c2csc(C)n2)ccc1O,-4,0
COc1ccc(OC)c(C2C=C(c3ccc(Cl)cc3)Nc3nnnn32)c1 (centres undefined),17,0
O=C(CCCSc1ccc(NC(=O)C2CC2)nn1)NCc1ccccc1Cl,-14,-6
Cc1cc(OCC(=O)Nc2cccc(Cl)c2C)nc(N2CCCCC2)n1,-3,-1
O=c1sc2c(n1-c1ccccc1)SCC1COc3ccccc3C21 (centres undefined),66*,-14

# Screening results deposited in PubChem BioAssay by University of Kansas High Throughput Screening Laboratory.
